# Measured values: PubChem BioAssay AID1159580 (chemical genetic matrix, 2015)
# “And” between values parts separate entries of the source, which are not always exact repeats. Equal values may be shown once. The whole screen tested about 5,500 compounds, of which about 2,000 (36%) were called active. Not shown: some 18% with an inconclusive outcome. The list shows a part of the results. A number with no mark means an inactive call. Rule as the data show it: active = normalized growth mostly below about 0.91 (no sharp cut-off); inconclusive = no clear call, values can overlap the other calls; inactive = mostly above about 0.92.
# Test: chemical genetic growth profiling, strain panel (AID 1159580);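 also: tested at 20 µM; growth read once vehicle control cultures reached saturation at 30 °C; 1 = growth at the plate median or of vehicle wells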
# Conditions: S. cerevisiae deletion strains, growth OD
smiles,measurement,setting,value
O=C1[C@H](CCC(O)c2ccc(F)cc2)[C@@H](c2ccc(O)cc2)N1c1ccc(F)cc1 (stereo partly specified),normalized growth,"locus YAL013W, strain DEP1, stronger effect = lower value",0.988
same,normalized growth,"locus YAL021C, strain ccr4, stronger effect = lower value",0.999
same,normalized growth,"locus YAL026C, strain drs2, stronger effect = lower value",0.976
same,normalized growth,"locus YAL030W, strain snc1, stronger effect = lower value",0.968
same,normalized growth,"locus YBL061C, strain skt5, stronger effect = lower value",0.973
same,normalized growth,"locus YBR009C, strain hhf1, stronger effect = lower value",0.981
same,normalized growth,"locus YBR021W, strain FUR4, stronger effect = lower value",0.962
same,normalized growth,"locus YBR023C, strain chs3, stronger effect = lower value",0.979
same,normalized growth,"locus YBR171W, strain sec66, stronger effect = lower value",0.95
same,normalized growth,"locus YBR229C, strain ROT2, stronger effect = lower value",0.99
same,normalized growth,"locus YBR231C, strain swc5, stronger effect = lower value",0.976
same,normalized growth,"locus YBR279W, strain paf1, stronger effect = lower value",0.987
same,normalized growth,"locus YCL011C, strain gbp2, stronger effect = lower value",0.995
same,normalized growth,"locus YCL016C, strain dcc1, stronger effect = lower value",0.992
same,normalized growth,"locus YCL029C, strain bik1, stronger effect = lower value",0.968
same,normalized growth,"locus YCL069W, strain vba3, stronger effect = lower value",0.97
same,normalized growth,"locus YCR088W, strain abp1, stronger effect = lower value",0.967
same,normalized growth,"locus YDL005C, strain med2, stronger effect = lower value",0.956
same,normalized growth,"locus YDL035C, strain GPR1, stronger effect = lower value",0.989
same,normalized growth,"locus YDL040C, strain nat1, stronger effect = lower value",0.979
same,normalized growth,"locus YDL074C, strain BRE1, stronger effect = lower value",0.985
same,normalized growth,"locus YDL101C, strain DUN1, stronger effect = lower value",0.985
same,normalized growth,"locus YDL134C, strain PPH21, stronger effect = lower value",0.988
same,normalized growth,"locus YDL185W, strain tfp1, stronger effect = lower value",0.966
same,normalized growth,"locus YDL192W, strain arf1, stronger effect = lower value",0.977
same,normalized growth,"locus YDR001C, strain nth1, stronger effect = lower value",0.976
same,normalized growth,"locus YDR069C, strain doa4, stronger effect = lower value",0.966
same,normalized growth,"locus YDR101C, strain arx1, stronger effect = lower value",0.981
same,normalized growth,"locus YDR137W, strain rgp1, stronger effect = lower value",1.01
same,normalized growth,"locus YDR150W, strain NUM1, stronger effect = lower value",0.986
same,normalized growth,"locus YDR159W, strain sac3, stronger effect = lower value",0.931
same,normalized growth,"locus YDR162C, strain NBP2, stronger effect = lower value",1
same,normalized growth,"locus YDR195W, strain ref2",0.915
same,normalized growth,"locus YDR297W, strain sur2, stronger effect = lower value",0.988
same,normalized growth,"locus YDR318W, strain mcm21, stronger effect = lower value",0.98
same,normalized growth,"locus YDR334W, strain swr1, stronger effect = lower value",0.983
same,normalized growth,"locus YDR335W, strain msn5, stronger effect = lower value",0.959
same,normalized growth,"locus YDR388W, stronger effect = lower value",0.972
same,normalized growth,"locus YDR392W, strain spt3, stronger effect = lower value",1.03
same,normalized growth,"locus YDR502C, strain sam2, stronger effect = lower value",0.98
same,normalized growth,"locus YEL003W, strain gim4, stronger effect = lower value",0.975
same,normalized growth,"locus YEL037C, strain rad23, stronger effect = lower value",0.957
same,normalized growth,"locus YEL061C, strain CIN8 (second series), stronger effect = lower value",0.966
same,normalized growth,"locus YEL061C, strain CIN8, stronger effect = lower value",0.993
same,normalized growth,"locus YER015W, strain faa2, stronger effect = lower value",0.99
same,normalized growth,"locus YER016W, strain bim1, stronger effect = lower value",0.968
same,normalized growth,"locus YER110C, stronger effect = lower value",0.971
same,normalized growth,"locus YER111C, strain swi4, stronger effect = lower value",0.969
same,normalized growth,"locus YER155C, strain BEM2 (second series), stronger effect = lower value",0.973
same,normalized growth,"locus YER155C, strain BEM2, stronger effect = lower value",1
same,normalized growth,"locus YER167W, strain BCK2, stronger effect = lower value",0.986
same,normalized growth,"locus YFR010W, strain ubp6, stronger effect = lower value",0.951
same,normalized growth,"locus YGL078C, strain dbp3, stronger effect = lower value",0.976
same,normalized growth,"locus YGL086W, strain mad1, stronger effect = lower value",0.984
same,normalized growth,"locus YGL167C, strain pmr1, stronger effect = lower value",0.965
same,normalized growth,"locus YGL173C, strain kem1, stronger effect = lower value",0.979
same,normalized growth,"locus YGL227W, strain vid30, stronger effect = lower value",0.974
same,normalized growth,"locus YGL240W, strain doc1, stronger effect = lower value",0.978
same,normalized growth,"locus YGL248W, strain PDE1, stronger effect = lower value",0.991
same,normalized growth,"locus YGL253W, strain hxk2, stronger effect = lower value",0.908 (active)
same,normalized growth,"locus YGR078C, strain PAC10, stronger effect = lower value",1
same,normalized growth,"locus YGR135W, strain pre9, stronger effect = lower value",0.972
same,normalized growth,"locus YGR229C, strain SMI1, stronger effect = lower value",1.01
same,normalized growth,"locus YGR252W, strain gcn5, stronger effect = lower value",1.01
same,normalized growth,"locus YHR013C, strain ard1, stronger effect = lower value",0.951
same,normalized growth,"locus YHR027C, strain rpn1, stronger effect = lower value",0.972
same,normalized growth,"locus YHR030C, strain SLT2, stronger effect = lower value",0.983 and 0.956
same,normalized growth,"locus YHR079C, strain IRE1 (second series), stronger effect = lower value",0.96
same,normalized growth,"locus YHR079C, strain IRE1, stronger effect = lower value",0.961
same,normalized growth,"locus YHR094C, strain hxt1, stronger effect = lower value",0.977
same,normalized growth,"locus YHR129C, strain ARP1, stronger effect = lower value",0.987
same,normalized growth,"locus YHR142W, strain chs7, stronger effect = lower value",0.901
same,normalized growth,"locus YHR200W, strain rpn10, stronger effect = lower value",0.974
same,normalized growth,"locus YIL066C, strain RNR3, stronger effect = lower value",0.985
same,normalized growth,"locus YIL073C, strain SPO22, stronger effect = lower value",0.961
same,normalized growth,"locus YIL125W, strain kgd1, stronger effect = lower value",0.99
same,normalized growth,"locus YIR030C, strain dcg1, stronger effect = lower value",0.967
same,normalized growth,"locus YJL092W, strain hpr5, stronger effect = lower value",0.972
same,normalized growth,"locus YJL095W, strain BCK1 (second series), stronger effect = lower value",0.975
same,normalized growth,"locus YJL095W, strain BCK1, stronger effect = lower value",0.98 and 1
same,normalized growth,"locus YJL115W, strain asf1, stronger effect = lower value",0.983
same,normalized growth,"locus YJL129C, strain trk1, stronger effect = lower value",0.877
same,normalized growth,"locus YJL134W, strain LCB3, stronger effect = lower value",0.989
same,normalized growth,"locus YJL154C, strain vps35, stronger effect = lower value",0.974
same,normalized growth,"locus YJL164C, strain tpk1, stronger effect = lower value",0.981
same,normalized growth,"locus YJL166W, strain qcr8, stronger effect = lower value",0.952
same,normalized growth,"locus YJL168C, strain set2, stronger effect = lower value",0.965
same,normalized growth,"locus YJL187C, strain SWE1 (second series), stronger effect = lower value",0.979
same,normalized growth,"locus YJL187C, strain SWE1, stronger effect = lower value",0.975
same,normalized growth,"locus YJR043C, strain POL32, stronger effect = lower value",0.985
same,normalized growth,"locus YJR066W, strain TOR1, stronger effect = lower value",0.929
